# Experimental data: paper PMC7862700, “An all-to-all approach to the identification of sequence-specific readers for epigenetic DNA modifications on cytosine”
# What was measured:
# Test in all cases: DAPPL (digital affinity profiling via proximity ligation, sequencing); 10 mM Tris-HCl pH 7.5, 50 mM NaCl, 1 mM DTT, 4% glycerol, room temperature, 30 min; GST-TFs on glutathione beads, 16-mer random dsDNA library, 0.1% formaldehyde crosslink after washing; high values mean tight binding
# Conditions in all cases: protein: recombinant; tags: N-terminal GST; dsDNA, one strand shown
# GABPA = target: T1, GABPA (Homo sapiens, UniProt Q06546 1-454)
# T1 sequence: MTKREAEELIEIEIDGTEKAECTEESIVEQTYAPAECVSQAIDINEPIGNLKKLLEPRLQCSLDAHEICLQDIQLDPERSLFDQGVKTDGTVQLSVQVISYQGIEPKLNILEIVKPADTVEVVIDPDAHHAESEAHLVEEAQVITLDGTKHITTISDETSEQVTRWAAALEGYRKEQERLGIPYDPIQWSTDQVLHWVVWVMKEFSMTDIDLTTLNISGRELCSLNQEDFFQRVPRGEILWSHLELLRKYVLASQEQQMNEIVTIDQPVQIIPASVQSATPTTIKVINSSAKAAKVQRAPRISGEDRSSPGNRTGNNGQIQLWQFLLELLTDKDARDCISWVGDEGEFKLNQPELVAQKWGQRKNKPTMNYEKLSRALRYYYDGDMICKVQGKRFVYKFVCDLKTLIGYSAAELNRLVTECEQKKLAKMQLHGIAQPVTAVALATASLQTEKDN
# Outline: (§1)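 Pools were built from human transcription factors expressed in yeast as GST fusions, captured on glutathione beads and DNA-barcoded, along with a tag-only sample. Incubation with 200 nmole of a 16-mer random double-stranded DNA library lasted 30 min at room temperature in Tris/NaCl/DTT/glycerol buffer, and was followed by washing, 0.1% formaldehyde crosslinking, proximity ligation, PCR amplification and Illumina NextSeq500 sequencing. Binding signal is the quotient of each hexamer's read frequency for a factor and its frequency for the tag-only sample.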
# EHF = target: T2, EHF (Homo sapiens, UniProt Q9NZC4 1-300)
# T2 sequence: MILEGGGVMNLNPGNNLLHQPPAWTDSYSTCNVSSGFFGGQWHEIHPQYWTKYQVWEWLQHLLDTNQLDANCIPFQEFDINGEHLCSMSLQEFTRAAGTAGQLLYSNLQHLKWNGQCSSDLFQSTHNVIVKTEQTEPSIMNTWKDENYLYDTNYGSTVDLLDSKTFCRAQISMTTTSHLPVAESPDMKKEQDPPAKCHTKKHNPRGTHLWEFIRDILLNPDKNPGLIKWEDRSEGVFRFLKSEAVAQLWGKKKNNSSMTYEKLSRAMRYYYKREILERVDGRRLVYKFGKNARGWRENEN
# Outline: as §1
# SPI1 = SPI1 (Homo sapiens, UniProt P17947 1-270)
# Outline: as §1
# ETV5 = ETV5 (Homo sapiens, UniProt P41161 1-510)
# Outline: as §1
# ELF3 = target: T3, ELF3 (Homo sapiens, UniProt P78545 1-371)
# T3 sequence: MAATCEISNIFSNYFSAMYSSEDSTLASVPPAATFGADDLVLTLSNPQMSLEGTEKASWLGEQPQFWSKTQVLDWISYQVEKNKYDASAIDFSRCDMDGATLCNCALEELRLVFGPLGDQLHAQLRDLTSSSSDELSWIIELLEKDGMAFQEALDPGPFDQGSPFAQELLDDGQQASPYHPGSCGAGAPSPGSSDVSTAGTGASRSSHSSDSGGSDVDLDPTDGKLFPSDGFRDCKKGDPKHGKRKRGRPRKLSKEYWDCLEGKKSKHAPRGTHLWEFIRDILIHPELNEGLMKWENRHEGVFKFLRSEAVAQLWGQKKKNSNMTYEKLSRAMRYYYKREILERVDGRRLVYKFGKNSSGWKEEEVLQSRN
# Outline: as §1
# ETV1 = ETV1 (Homo sapiens, UniProt P50549 1-477)
# Outline: as §1
# ERF = target: T4, ERF (Homo sapiens, UniProt P50548 1-548)
# T4 sequence: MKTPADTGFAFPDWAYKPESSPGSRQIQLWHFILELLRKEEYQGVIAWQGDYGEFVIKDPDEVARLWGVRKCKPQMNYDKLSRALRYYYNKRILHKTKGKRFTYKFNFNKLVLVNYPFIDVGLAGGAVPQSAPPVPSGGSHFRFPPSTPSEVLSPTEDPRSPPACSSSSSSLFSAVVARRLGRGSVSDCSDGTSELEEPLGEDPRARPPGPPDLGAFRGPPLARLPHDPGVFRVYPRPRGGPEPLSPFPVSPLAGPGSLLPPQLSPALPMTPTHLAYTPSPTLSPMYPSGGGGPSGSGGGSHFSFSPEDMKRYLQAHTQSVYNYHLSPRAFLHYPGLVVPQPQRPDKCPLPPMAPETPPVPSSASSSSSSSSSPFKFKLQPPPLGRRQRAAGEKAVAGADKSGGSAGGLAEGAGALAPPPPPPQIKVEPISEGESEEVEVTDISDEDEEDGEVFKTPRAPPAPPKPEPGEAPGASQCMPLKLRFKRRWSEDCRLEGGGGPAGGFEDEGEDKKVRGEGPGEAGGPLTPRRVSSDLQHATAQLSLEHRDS
# Outline: as §1
# ETS2 = target: T5, ETS2 (Homo sapiens, UniProt P15036 1-469)
# T5 sequence: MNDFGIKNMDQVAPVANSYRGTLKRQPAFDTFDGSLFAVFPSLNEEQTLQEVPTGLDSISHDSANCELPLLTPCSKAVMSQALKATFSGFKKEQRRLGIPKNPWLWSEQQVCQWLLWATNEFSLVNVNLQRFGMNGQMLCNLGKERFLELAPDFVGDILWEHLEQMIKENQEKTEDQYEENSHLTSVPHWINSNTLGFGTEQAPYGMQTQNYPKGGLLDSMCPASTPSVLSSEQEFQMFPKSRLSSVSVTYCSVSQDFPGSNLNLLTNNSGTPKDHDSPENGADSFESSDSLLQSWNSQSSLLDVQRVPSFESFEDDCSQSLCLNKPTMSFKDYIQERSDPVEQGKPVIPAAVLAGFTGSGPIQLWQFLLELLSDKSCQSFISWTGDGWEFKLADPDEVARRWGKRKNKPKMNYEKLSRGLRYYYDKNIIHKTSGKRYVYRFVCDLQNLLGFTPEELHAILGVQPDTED
# Outline: as §1
# ETV3 = target: T6, ETV3 (Homo sapiens, UniProt P41162-2 1-143)
# T6 sequence: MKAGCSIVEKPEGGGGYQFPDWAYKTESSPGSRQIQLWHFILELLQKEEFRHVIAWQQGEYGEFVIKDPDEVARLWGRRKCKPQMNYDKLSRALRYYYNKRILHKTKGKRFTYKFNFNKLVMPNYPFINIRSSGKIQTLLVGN
# Outline: as §1
# ETV6 = ETV6 (Homo sapiens, UniProt P41212 1-452)
# Outline: as §1
# Sequence of ETV1 (P50549 whole entry): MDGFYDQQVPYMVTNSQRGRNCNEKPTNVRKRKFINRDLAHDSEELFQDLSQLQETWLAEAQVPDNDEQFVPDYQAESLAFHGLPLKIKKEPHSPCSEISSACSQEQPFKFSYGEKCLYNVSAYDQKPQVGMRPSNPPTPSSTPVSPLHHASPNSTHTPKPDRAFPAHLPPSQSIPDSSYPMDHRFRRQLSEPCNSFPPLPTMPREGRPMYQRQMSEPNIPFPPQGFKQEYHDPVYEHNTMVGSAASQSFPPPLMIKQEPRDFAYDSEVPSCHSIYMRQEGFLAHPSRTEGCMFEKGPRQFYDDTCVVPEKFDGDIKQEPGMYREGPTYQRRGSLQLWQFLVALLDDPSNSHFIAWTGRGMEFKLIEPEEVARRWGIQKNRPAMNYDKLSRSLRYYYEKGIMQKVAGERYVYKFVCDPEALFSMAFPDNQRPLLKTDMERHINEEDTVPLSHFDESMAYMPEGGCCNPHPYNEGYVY
# Sequence of ETV5 (P41161 whole entry): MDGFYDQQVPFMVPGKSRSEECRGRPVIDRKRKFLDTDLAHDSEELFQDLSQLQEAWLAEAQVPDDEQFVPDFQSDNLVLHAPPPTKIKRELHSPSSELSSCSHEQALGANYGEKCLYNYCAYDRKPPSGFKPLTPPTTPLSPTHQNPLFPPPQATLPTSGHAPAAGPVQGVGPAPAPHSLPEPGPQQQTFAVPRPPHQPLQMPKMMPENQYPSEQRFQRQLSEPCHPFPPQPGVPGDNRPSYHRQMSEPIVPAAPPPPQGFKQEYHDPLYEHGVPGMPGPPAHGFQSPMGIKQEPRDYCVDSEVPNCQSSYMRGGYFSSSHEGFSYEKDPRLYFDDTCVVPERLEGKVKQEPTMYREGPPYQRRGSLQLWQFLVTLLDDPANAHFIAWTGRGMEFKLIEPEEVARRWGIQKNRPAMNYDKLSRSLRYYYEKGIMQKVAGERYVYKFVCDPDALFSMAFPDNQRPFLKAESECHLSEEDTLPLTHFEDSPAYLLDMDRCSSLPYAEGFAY
# Sequence of ETV6 (P41212 whole entry): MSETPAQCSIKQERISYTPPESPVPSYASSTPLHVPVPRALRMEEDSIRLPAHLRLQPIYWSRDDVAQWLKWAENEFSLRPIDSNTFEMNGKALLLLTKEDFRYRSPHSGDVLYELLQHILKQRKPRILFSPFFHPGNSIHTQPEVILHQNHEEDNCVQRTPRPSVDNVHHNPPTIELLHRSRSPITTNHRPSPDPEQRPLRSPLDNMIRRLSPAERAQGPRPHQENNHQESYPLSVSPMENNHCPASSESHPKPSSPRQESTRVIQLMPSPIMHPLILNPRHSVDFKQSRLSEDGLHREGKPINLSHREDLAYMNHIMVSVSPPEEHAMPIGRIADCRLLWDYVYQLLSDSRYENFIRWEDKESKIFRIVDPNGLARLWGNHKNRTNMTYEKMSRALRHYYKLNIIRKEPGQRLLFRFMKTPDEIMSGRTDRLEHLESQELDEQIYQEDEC
sequence,measurement,setting,value
AGTAAA,binding signal,GABPA,"1.02 fold enrichment (6-mer frequency, TF over GST control)"
same,binding signal,EHF,"1.03 fold enrichment (6-mer frequency, TF over GST control)"
same,binding signal,SPI1,"1.22 fold enrichment (6-mer frequency, TF over GST control)"
same,binding signal,ETV5,"1.05 fold enrichment (6-mer frequency, TF over GST control)"
same,binding signal,ELF3,"1.08 fold enrichment (6-mer frequency, TF over GST control)"
same,binding signal,ETV1,"1.04 fold enrichment (6-mer frequency, TF over GST control)"
same,binding signal,ERF,"1.01 fold enrichment (6-mer frequency, TF over GST control)"
same,binding signal,ETS2,"1.02 fold enrichment (6-mer frequency, TF over GST control)"
same,binding signal,ETV3,"1.03 fold enrichment (6-mer frequency, TF over GST control)"
same,binding signal,ETV6,"1.11 fold enrichment (6-mer frequency, TF over GST control)"
